# GIRK2 activator: GIRK2 channel activators by thallium flux. AID 1259324. P48051. activation (% efficacy), % for hits at 75 µM. 34,000 tested, under 10 active. HEK293 GIRK2/NPY4 cells, thallium flux fluorescence;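 active = primary screen hit, no activity in plain HEK293 cells, and in GIRK2-only cells above 5% efficacy rising with concentration; inactive = the rest, including fluorescent compounds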;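 also: efficacy is normalized control-subtracted fluorescence 15 s after thallium addition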
# AMPAR-TARP mod: modulates AMPAR-stargazin complexes; O88602+P19491; HEK293 GluA2+stargazin, membrane potential dye (FDSS), glutamate EC50; hits were called plate by plate, in both directions; calls only at 30 µM; 3.5% of 40,000 active; AID 1259245;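 active = any of four per-well response measures lying three or more SD from its plate-wide compound average, in either direction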
# Target sequence (O88602 whole entry, looked up): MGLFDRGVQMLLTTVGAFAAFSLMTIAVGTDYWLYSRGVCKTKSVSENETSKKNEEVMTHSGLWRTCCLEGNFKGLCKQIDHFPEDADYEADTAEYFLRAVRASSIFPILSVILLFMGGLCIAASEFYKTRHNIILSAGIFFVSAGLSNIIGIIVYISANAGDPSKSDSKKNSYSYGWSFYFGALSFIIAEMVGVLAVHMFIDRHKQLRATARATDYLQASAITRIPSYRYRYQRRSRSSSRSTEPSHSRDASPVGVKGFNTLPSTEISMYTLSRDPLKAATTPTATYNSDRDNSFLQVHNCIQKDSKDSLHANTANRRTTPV
# Target sequence (P19491 whole entry, looked up): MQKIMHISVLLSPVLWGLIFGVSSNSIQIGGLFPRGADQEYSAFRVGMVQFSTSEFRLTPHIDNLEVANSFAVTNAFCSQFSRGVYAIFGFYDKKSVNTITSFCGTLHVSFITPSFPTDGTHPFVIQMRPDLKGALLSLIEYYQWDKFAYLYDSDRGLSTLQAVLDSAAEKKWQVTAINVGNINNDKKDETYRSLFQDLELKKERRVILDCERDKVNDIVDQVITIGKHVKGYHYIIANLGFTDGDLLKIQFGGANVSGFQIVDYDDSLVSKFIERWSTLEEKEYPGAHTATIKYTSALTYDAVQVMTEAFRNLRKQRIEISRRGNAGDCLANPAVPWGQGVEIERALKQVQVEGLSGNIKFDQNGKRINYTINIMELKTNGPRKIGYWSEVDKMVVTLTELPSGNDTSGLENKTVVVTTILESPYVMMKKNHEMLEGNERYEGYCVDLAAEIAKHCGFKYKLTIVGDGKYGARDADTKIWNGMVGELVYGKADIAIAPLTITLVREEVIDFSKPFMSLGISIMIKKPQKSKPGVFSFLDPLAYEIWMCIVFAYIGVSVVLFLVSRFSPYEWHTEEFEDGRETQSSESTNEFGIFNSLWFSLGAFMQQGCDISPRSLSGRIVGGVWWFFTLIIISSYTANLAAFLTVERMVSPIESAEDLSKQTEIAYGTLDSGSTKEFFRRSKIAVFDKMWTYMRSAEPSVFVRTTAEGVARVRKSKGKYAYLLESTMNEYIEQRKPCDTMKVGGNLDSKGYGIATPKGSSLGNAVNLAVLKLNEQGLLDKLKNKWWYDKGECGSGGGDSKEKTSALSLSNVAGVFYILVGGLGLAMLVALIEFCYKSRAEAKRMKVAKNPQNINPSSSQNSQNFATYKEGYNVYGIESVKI
# Active calls of the source: *; i = inactive; . = not tested or not shown; + = active, no number; ! = a repeat was not active. This is one part of a sample in which hits are shown more often than they occur.
SMILES,GIRK2 activator,AMPAR-TARP mod
CSCCn1c(=NC(=O)c2cc(C)no2)sc2cc3c(cc21)OCCO3,i,+
Cc1cc(C(=O)N2CC(C(=O)Nc3ncc(C)s3)C2)no1,i,i
COc1ccc(NS(=O)(=O)c2c(C)cc(C)c(N(C)S(C)(=O)=O)c2C)cc1,i,+
COCc1cnc2c(c1SCC(=O)Nc1ccc(C)c(Cl)c1)c(=O)n(C)c(=O)n2C,.,i
O=C(CC1SC(=O)N(CC(=O)c2ccccc2)C1=O)Nc1ccc(Br)cc1 (stereo unspecified),i,i
CC(=O)c1ccc(N2CCN(C(=O)c3ccc(Cn4c(=O)[nH]c5ccccc5c4=O)cc3)CC2)cc1,i,i
NS(=O)(=O)c1ccc(NC(=O)CN2C(=O)c3ccccc3S2(=O)=O)cc1,i,+
COc1cccc(C(=O)Nc2nnc(-c3cc(OC)c(OC)c(OC)c3)o2)c1,.,+
Cn1nc(NC(=O)Cc2noc3ccccc23)c2c1NC(=O)CC2c1ccco1 (stereo unspecified),i,i
CCC(C(=O)NCCOc1ccc2nnc(-c3ccc(OC)cc3)n2n1)c1ccccc1 (stereo unspecified),i,i
COc1ccc(NC(=O)C2CC(=O)N=C(N)S2)c(OC)c1 (stereo unspecified),.,i
COc1ccc(C(=O)Nc2ccc([N+](=O)[O-])cn2)cc1OC,.,+
Cc1nc2c(ccc3nc(NC(=O)CCCS(=O)(=O)c4ccccc4)sc32)s1,i,+
COc1cccc(COC(=O)c2nnn(-c3ccc(C)cc3)c2C)c1,.,+
Cc1ccc(C(=O)Nc2nnc(-c3cccs3)o2)cc1C,.,i
Cc1c(Cl)cccc1S(=O)(=O)NCc1cnn2ccccc12,i,.
Cc1cc(C)c2c(n1)sc1c(=O)n(CC(=O)Nc3ccc(Cl)cc3)cnc12,i,i
CSc1ncccc1C(=O)N1CCC(CNC(=O)C2(c3ccc(Cl)cc3)CCCC2)CC1,i,+
Cc1cc(C)c(S(=O)(=O)N2CCN(c3cccc(C)c3C)CC2)c(C)c1,.,+
O=C(CS(=O)(=O)c1ccc(Cl)s1)Nc1cccc(C(F)(F)F)c1,i,+
CC(C)S(=O)(=O)c1cccc(C(=O)Nc2c(C(N)=O)oc3ccccc23)c1,i,i
CCOc1cccc2sc(N(Cc3ccncc3)C(=O)c3ccc(S(=O)(=O)N(C)C)cc3)nc12,i,.
CCCCN1C(=O)CCc2cc(NC(=O)c3ccc4c(c3)OCO4)ccc21,i,i
O=C(Cc1cc(-c2ccc3c(c2)OCO3)on1)N1CCCCC1,i,i
O=C(Nc1ccc2c(c1)CN(C(=O)c1ccco1)CC2)c1cnccn1,i,+
SMILES,GIRK2 activator,AMPAR-TARP mod
COc1ccc(S(=O)(=O)NCC(c2ccsc2)N2CCc3ccccc3C2)cc1C (stereo unspecified),i,i
O=C(CCCS(=O)(=O)c1ccccc1)Nc1ccccc1Oc1ccccc1,i,i
Cc1cc(NC(=O)CSc2nc(=O)n(CCCO)c3c2CCC3)no1,i,i
O=S(=O)(NCC1CCN(C2CCCC2)CC1)c1ccc2c(c1)CCCC2,i,+
CN1CCN(C(=O)c2ccccc2N)CC1,.,i
CCC/C(O)=C(\C#N)c1nc2ccccc2[nH]1,i,+
Cc1ccc(NC(=O)C(=O)NCCCn2ccnc2)cc1N1CCCC1=O,.,i
O=C(Oc1ccc2ccc(=O)oc2c1)c1ccc(Cl)cc1,.,i
COc1ccc(S(=O)(=O)CC(=O)Nc2nc3ccc([N+](=O)[O-])cc3s2)cc1,i,i
CCCCOC(=O)CCc1nc2ccccc2[nH]c1=O,.,i
CCOCCn1c(=NC(=O)CN2C(=O)CCC2=O)sc2cc(F)ccc21,i,i
CS(=O)(=O)c1ccc(C(=O)Nc2nnc(-c3ccc(Br)s3)o2)cc1,i,i
CC1CCN(C(=O)CSc2ccc(NC(=O)c3ccco3)nn2)CC1,i,i
O=C(Cc1csc(Nc2ccccc2)n1)N1CCN(c2ncccn2)CC1,i,i
O=C(c1ccccc1)c1ccc(OCC(O)CNc2ccc(F)cc2)cc1 (stereo unspecified),i,+
COc1ccc(C(=O)N2CCN(c3ccc(-c4cccnc4)nn3)CC2)c(OC)c1,i,i
Cn1cccc1C(CNC(=O)C(=O)NC1CCCC1)N1CCCC1 (stereo unspecified),i,i
Cc1cnn(C)c1C(=O)Nc1nnc(-c2ccnn2C)o1,i,i
CCN(CC)c1cc(C)nc(Nc2ccc(NC(=O)C(C)(C)C)cc2)n1,i,+
COc1cccc(S(=O)(=O)NCC(O)(c2ccccc2)C2CC2)c1 (stereo unspecified),i,i
Cc1cc(C(=O)NCC(c2ccco2)N2CCOCC2)c(C)o1 (stereo unspecified),i,i
CCOC(=O)C1CCc2sc(NC(=O)C3CN(C(=O)c4cnccn4)C3)nc21 (stereo unspecified),i,i
O=C(NCC(O)c1ccc(C(F)(F)F)cc1)c1ccc(F)c(F)c1 (stereo unspecified),i,.
Cn1ccc(C(=O)N(Cc2cccnc2)c2nc3c(Cl)cccc3s2)n1,i,i
Cc1c(Cl)cccc1NC(=O)Cn1c(=O)c(CNc2ccccc2)cc2cc3c(cc21)OCCO3,i,+
SMILES,GIRK2 activator,AMPAR-TARP mod
CCOCC(=O)Nc1nnc(-c2cc(C)n(C(C)C)n2)o1,i,i
COc1cc(S(=O)(=O)Nc2cccc3cn[nH]c23)c(OC)cc1Cl,.,i
CC(C)c1ccc(NC(=O)c2sccc2N(C)S(=O)(=O)c2ccccc2)cc1,i,+!
Cc1ccccc1-c1ccc(N2CCC(C(=O)Nc3ccc4c(c3)OCO4)CC2)nn1,i,i
COc1cc(/C=C/C(=O)N2CCC(C)CC2)ccc1OCc1ccccc1,i,+!
COc1ccc(S(=O)(=O)NCC2CCN(C3CCCC3)CC2)cc1OC,i,i
CCSc1ccccc1C(=O)N1CCN(c2ncnc3c2nnn3-c2ccc(OC)cc2)CC1,.,+
CCn1c(=O)c2c(nc3oc(C)c(C)n32)n(C)c1=O,i,+
Cc1ccc(Cl)cc1-n1nnnc1SCC(=O)Nc1ccc2nccnc2c1,i,i
CC(=O)c1ccc(C(=O)Nc2sc3c(c2-c2nc4ccccc4s2)CCN(C(C)C)C3)cc1,.,i
Cc1cccc(C)c1NC(=O)C(=O)NCC1CCN(C(C)C)CC1,i,.
COc1ccc(S(=O)(=O)N2CCN(Cc3nnnn3-c3ccc(C)cc3)CC2)cc1C,i,+
O=C(Nc1nc(-c2ccncc2)cs1)C1CCCN(S(=O)(=O)c2cccs2)C1 (stereo unspecified),.,i
O=C(NC1CCCCCC1)C1c2ccccc2C(=O)N1CCC1=CCCCC1 (stereo unspecified),i,+
COC(=O)C1CCCN1S(=O)(=O)c1ccc(Cl)cc1 (stereo unspecified),.,i
O=C(NCCOc1ccc(F)cc1)c1ccc([N+](=O)[O-])cc1,i,i
O=C(NCc1ccccc1)N1CCN(c2ccc(-c3cccs3)nn2)CC1,i,i
CSc1ccccc1NC(=O)C(=O)NCC1CCN(Cc2ccco2)CC1,i,i
CC(C(=O)Nc1nc2ccccc2s1)N1C(=O)c2ccccc2S1(=O)=O (stereo unspecified),.,+
C=CCNC(=O)NCCS(=O)(=O)N1CCN(c2ccc(F)cc2)CC1,i,i
CSc1ccccc1CN1CCC(CNC(=O)c2cnc3ccccc3n2)CC1,i,i

# Screening data: PubChem, several laboratories
